# The full ranking holds about 2,300 compounds; the median of “plate-normalized OD600 growth (mean of duplicates)” is about 0.29, and the lowest 2% start at about 0.22. This excerpt belongs to a sample that is enriched for the lowest values.
# System: Escherichia coli BW25113
# Assay: plate-normalized OD600 growth (mean of duplicates) (OD600 (normalized)); higher = more growth (less inhibition)
# Settings: 10 µM
# Procedure: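 E. coli BW25113 in LB (100 µl, 96-well, no shaking) was exposed to 10 µM of each compound from a ~30,000-member library and grown at 37°C for 24 h or 15°C for 48 h, in duplicate. Growth was read as OD600 and the duplicate ODs were normalized across screening plates to correct plate-to-plate variation. Hits were >3σ below the mean OD600 at 15°C and <2σ below the mean at 37°C.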
Compound,"plate-normalized OD600 growth (temperature: 15°C, 48 h)","plate-normalized OD600 growth (temperature: 37°C, 24 h)"
CC(C)Nc1nc(Cl)nc(Nc2cccc(C(F)(F)F)c2)n1,0.262,0.62
CC(C)(C)OC(=O)NC(Cc1ccc(OCc2ccccc2)cc1)C(=O)O (centres undefined),0.26,0.615
CC(C)CC(=O)N(NC(=O)c1ccccc1)c1ccccc1,0.22,0.615
O=C(CNC(=O)C(c1ccccc1)c1ccccc1)N/N=C/c1cc(Br)ccc1O,0.237,0.617
CS/C(N)=N\N=C/c1c(F)cccc1Cl,0.258,0.652
Cc1cc(C(O)(C(F)(F)F)C(F)(F)F)cc(C)c1O,0.249,0.618
CC(C)(C)NC(=O)c1cc(NC(=O)C(F)(F)F)cc(NC(=O)C(F)(F)F)c1,0.234,0.605
CC(=O)N(CC(=O)Nc1ccc(C)cc1)c1ccccc1,0.214,0.646
Nc1[nH]c(=O)c(CO)c(N)c1S(=O)(=O)c1ccccc1,0.211,0.632
CC1(O)N(CCN)C(=O)OC12CCCCC2 (centres undefined),0.269,0.626
COC(=O)CSc1nc(N)cc(=O)[nH]1,0.247,0.605
O=C(Nc1nc(-c2ccccc2)cs1)C1CC(O)CN1C(=O)Oc1ccccc1 (centres undefined),0.263,0.648
O=C(CSc1nc2ccccc2[nH]1)Nc1nc2ccccc2s1,0.244,0.604
COc1ccc(/C=N/Nc2nnnn2-c2cccc3ccccc23)cc1OC,0.253,0.627
CCOC(=O)c1c(N)oc2c(-c3ccc(C)c(Cl)c3)c3c(C(=O)OCC)c(N)oc3cc12,0.218,0.622
O=[N+]([O-])c1cnc(Sc2n[nH]c(-c3cccs3)n2)s1,0.225,0.607

Compound,"plate-normalized OD600 growth (temperature: 15°C, 48 h)","plate-normalized OD600 growth (temperature: 37°C, 24 h)"
N#CC(C(=O)Nc1cccc(C(F)(F)F)c1)C(=S)Nc1ccccc1Cl (centres undefined),0.254,0.644
Cc1ccc(C(=O)c2sc3nc(-c4cccs4)cc(C(F)(F)F)c3c2N)cc1,0.239,0.623
Cc1nc(-c2ccccn2)nc(NCCNc2cccc(C(F)(F)F)n2)c1Cl,0.257,0.626
COc1cccc(C2C3=C(CC(C)(C)CC3=O)OC(N)=C2[N+](=O)[O-])c1 (centres undefined),0.246,0.619
C=CCn1c2ccccc2c2nnc(SCC(=O)Nc3ncccn3)nc21,0.245,0.599
O=[N+]([O-])c1ccc2c(c1)S(=O)(=O)N=C2Nc1cc(Cl)ccc1Cl,0.251,0.626
Cc1cccc(NC(=O)COc2ccccc2C(=O)NCCNc2ccc([N+](=O)[O-])cc2)c1,0.209,0.656
NC(=O)C1CCN(C(=O)c2ccco2)CC1,0.25,0.628
CC(C(=O)O)C(=O)c1cc(Cl)c(Cl)cc1Cl (centres undefined),0.215,0.63
CCOC(=O)c1cnn(-c2ccc(NS(=O)(=O)c3ccc(Cl)cc3)cc2)c1C(F)(F)F,0.233,0.609
CC(C)(C)n1ncc(N/N=C/c2ccc(Cl)cc2)c(Cl)c1=O,0.238,0.605
C/C(=N/O)c1ccc2c(c1)C(C)(C)CCC2(C)C,0.256,0.629
Cc1cc(O)c(C)c(O)c1/C=N/NC(=O)CNC(=O)c1ccco1,0.245,0.61
O=C(O)c1oc(C(=O)O)c(OCc2ccccc2)c1OCc1ccccc1,0.263,0.637
O=C(NCc1csc(-c2cccs2)n1)C1=Cc2ccccc2OC1,0.243,0.593
CCCCCCCCNC(=O)C(=O)Nc1cccc(F)c1,0.244,0.564

# From the supplement of paper PMC4371806
